Sampled rows, rich in hits. Any-hit rate of the full collection: about 1%.
PrP 5UTR inh – suppresses PrP 5' UTR mRNA reporter expression; 0.35% of 340,000 active; inhibition, % (test concentration not listed); cell-based PrP 5' UTR mRNA reporter, plate reader; AID 488862; in the data active means inhibition above about 52%; further: 0 = median of the neutral control wells
FadD28 binding – M. tuberculosis FadD28 bisubstrate binding inhibition. 0.22% of 360,000 active. inhibition, % at 12.5 µM. FadD28 bisubstrate probe binding, fluorescence polarization; in the data active means inhibition above about 8.5%, passing the limit was not always enough; inconclusive means no clear call, values can overlap the other calls
TcdB GH inh – TcdB glycohydrolase inhibition | 0.24% of 350,000 active | inhibition, % at 9.99 µM | TcdB glycohydrolase enzymatic assay, plate reader | P18177 | AID 652162; in the data active means inhibition above about 10%
BioA inh – blocks M. tuberculosis BioA enzyme activity | 0.096% of 360,000 active | inhibition, % at 9.99 µM | AID 602481 | purified M. tuberculosis BioA enzyme, plate reader; in the data active means inhibition above about 40%; inconclusive means no clear call, values can overlap the other calls
Mtb hypoxia rep – reduces hypoxia-regulated biosensor signal in M. tuberculosis. 0.1% of 300,000 active. M. tuberculosis hypoxia-regulated fluorescent reporter, fluorescence. fluorescence inhibition, % (concentration not given with the values); in the data active means fluorescence inhibition mostly above about 23%, no sharp cut-off; inactive means mostly below about 17%
PriA SSB inh – blocks PriA binding to SSB C-terminal tail; 0.6% of 430,000 active; AlphaScreen SSBct-PriA binding, biotinylated peptide; inhibition, % at 33 µM; in the data active means inhibition mostly above about 37%, no sharp cut-off; inactive means mostly below about 20%;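 further: plate controls were negative control peptide for no effect and reference peptide for full effect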
Active calls of the source: *; ! = not confirmed by another sample.

How did CCN(C[C@@H]1[C@@H](c2ccccc2)[C@H](CO)N1S(C)(=O)=O)C(=O)C1CC1 do in these assays?
TcdB GH inh: -7.6; BioA inh: -2.8

Results for CCC(C)N(C(=O)c1csnn1)C(C(=O)NC(C)(C)C)c1ccccc1 (stereo unspecified) ?
PrP 5UTR inh: -2.1; FadD28 binding: 1.1; BioA inh: -5.5; PriA SSB inh: -9.7

How did Cn1ccnc1SCC1CCN(C(=O)c2ccsc2)CC1 do in these assays?
PriA SSB inh: -6.0

What do the screens show for `C[C@@H]1COC(=O)[C@H](CC(=O)OC(C)(C)C)C/C=C\C[C@H](CC(=O)N(CCO)Cc2ccccc2)C(=O)N1`?
PrP 5UTR inh: -22.3; FadD28 binding: -2.3; TcdB GH inh: 1.5; BioA inh: -1.9; PriA SSB inh: -5.0

Results for COc1ccc2sc(N(CCCN(C)C)C(=O)c3ccc(S(=O)(=O)N4CCCc5ccccc54)cc3)nc2c1 ?
PrP 5UTR inh: -2.6; FadD28 binding: -13.8; TcdB GH inh: 1.6; BioA inh: -1.4; Mtb hypoxia rep: 8.6; PriA SSB inh: 36.0*!

What do the screens show for `Cc1ccc(CNC(=O)CN2C(=O)NC(C)(c3cccc(Br)c3)C2=O)cc1` (stereo unspecified)?
PrP 5UTR inh: -1.4; FadD28 binding: -1.5; TcdB GH inh: 0.2; BioA inh: 0.4; Mtb hypoxia rep: -7.1; PriA SSB inh: -0.9

Results for Cc1cc([N+](=O)[O-])cc([N+](=O)[O-])c1NCC(C)C ?
PrP 5UTR inh: -12.8; FadD28 binding: -1.8; TcdB GH inh: 0.8; BioA inh: 2.5; Mtb hypoxia rep: 3.3; PriA SSB inh: 43.8*

How did CC(C)OCc1ccc(O)c2ncccc12 do in these assays?
PriA SSB inh: 86.9*

What do the screens show for `Cc1oc(-c2ccccc2F)nc1CS(=O)CC(=O)NC1CCCCC1` (stereo unspecified)?
PrP 5UTR inh: -21.0; FadD28 binding: -1.7; TcdB GH inh: -1.1; BioA inh: -0.2; Mtb hypoxia rep: 5.1; PriA SSB inh: -2.4

How did COc1cccc(NC(=O)Cn2nnc(-c3ccccc3N)n2)c1 do in these assays?
PrP 5UTR inh: -25.7; FadD28 binding: 14.7*; BioA inh: 1.7; Mtb hypoxia rep: 0.5; PriA SSB inh: 10.8

How did Cc1c(N=Cc2nc3ccccc3n2C)c(=O)n(-c2ccccc2)n1C do in these assays?
PrP 5UTR inh: -30.9; FadD28 binding: -3.7; BioA inh: -3.2; Mtb hypoxia rep: -2.9; PriA SSB inh: -9.4

What do the screens show for `COc1cc(C=NNC(=O)c2cccs2)ccc1OCc1ccccc1`?
Mtb hypoxia rep: 9.1; PriA SSB inh: -6.7

Results for S=C(N=Nc1ccccc1)NNc1ccccc1 ?
PrP 5UTR inh: -90.6; FadD28 binding: 1.4; TcdB GH inh: -1.0; BioA inh: 0.9; Mtb hypoxia rep: 8.2; PriA SSB inh: 71.9*

How did CN(CC(=O)Nc1cccc(F)c1)C(=O)c1cc([N+](=O)[O-])ccc1N1CCOCC1 do in these assays?
PrP 5UTR inh: -7.5; FadD28 binding: -2.6; TcdB GH inh: 1.7; Mtb hypoxia rep: 0.7; PriA SSB inh: 7.7

How did Cc1cc(NC(=O)c2c(F)cccc2F)n(-c2nc3c(cnn3-c3cccc(C)c3C)c(=O)[nH]2)n1 do in these assays?
PriA SSB inh: 52.0*

Results for COc1cc(OC)cc(C(=O)OCC(=O)Nc2cccc(S(=O)(=O)NC3=NCCCCC3)c2)c1 ?
PrP 5UTR inh: -18.0; FadD28 binding: -2.9; TcdB GH inh: -1.2; BioA inh: 0.7; Mtb hypoxia rep: -3.5; PriA SSB inh: -1.9

How did CCOC(=O)N1CCN(S(=O)(=O)c2ccc(C(=O)NNc3nc4ccc(Cl)cc4s3)cc2)CC1 do in these assays?
PrP 5UTR inh: -17.7; FadD28 binding: 11.7*; BioA inh: -1.1; Mtb hypoxia rep: -1.3; PriA SSB inh: -9.5

How did CCCCCCCCCCCCCCCCCC(=O)N/N=C/c1ccc(Sc2cccc3cccnc23)o1 do in these assays?
PriA SSB inh: active

What do the screens show for `Cc1oc(-c2cccs2)nc1CSCC(=O)N1CCC2(CC1)OCCO2`?
PrP 5UTR inh: -17.2; FadD28 binding: -4.2; Mtb hypoxia rep: active; PriA SSB inh: -2.5

What do the screens show for `CCOC(=O)N1CCN(S(=O)(=O)c2ccc(C(=O)NNc3nc4c(C)cccc4s3)cc2)CC1`?
PrP 5UTR inh: -1.3; FadD28 binding: 17.1*; TcdB GH inh: 1.2; BioA inh: 0.8; Mtb hypoxia rep: 2.8; PriA SSB inh: 9.7

What do the screens show for `CC(=NNc1ccc(C(=O)O)cc1)c1ccc(Br)cc1`?
Mtb hypoxia rep: 7.7; PriA SSB inh: 6.2

Results for Cc1cc2cc(CNC(=O)Nc3cccc(Cl)c3)ccc2n1C ?
PrP 5UTR inh: -28.8; FadD28 binding: 0.8; TcdB GH inh: 1.5; BioA inh: 0.1; Mtb hypoxia rep: 4.5; PriA SSB inh: 59.8*!

How did Cc1ccc(S(=O)(=O)N(C)C[C@H]2Oc3ccc(NS(=O)(=O)c4c(C)noc4C)cc3CC(=O)N([C@@H](C)CO)C[C@H]2C)cc1 do in these assays?
TcdB GH inh: 0.8; BioA inh: -3.0

Results for COc1ccc(C(CCN2CCCC2)c2c(OC)cc(OC)c3c(-c4ccccc4)cc(=O)oc23)cc1 (stereo unspecified) ?
PrP 5UTR inh: -4.1; FadD28 binding: -3.9; TcdB GH inh: 1.4; BioA inh: 15.6; Mtb hypoxia rep: -5.9; PriA SSB inh: 20.1

Results for O=[N+]([O-])c1cccnc1Sc1ccc(Cl)cc1 ?
PrP 5UTR inh: -60.2; FadD28 binding: -2.1; TcdB GH inh: 1.0; BioA inh: -0.9; Mtb hypoxia rep: 14.2; PriA SSB inh: 52.4*

How did C(=Nc1ccccc1)c1ccc[nH]1 do in these assays?
PrP 5UTR inh: -19.9; FadD28 binding: 0.6; TcdB GH inh: -1.0; BioA inh: -1.3; Mtb hypoxia rep: 3.3; PriA SSB inh: -10.4

What do the screens show for `Cc1cccc(-n2ccnc2SCC(=O)Nc2ccc3c(c2)OCCO3)c1C`?
PriA SSB inh: 49.0*

Results for CCOc1cc(/C=N\n2nnnc2N)ccc1O ?
PrP 5UTR inh: -21.7; FadD28 binding: -2.8; TcdB GH inh: 22.6*; BioA inh: 0.8

What do the screens show for `COc1ccc(/C=C/C(=O)O)cc1S(=O)(=O)NC1CCS(=O)(=O)C1` (stereo unspecified)?
PrP 5UTR inh: -28.6; FadD28 binding: -0.6; TcdB GH inh: 0.9; Mtb hypoxia rep: 4.9; PriA SSB inh: -3.9

How did O=C(CN1CCN(S(=O)(=O)c2cccs2)CC1)c1cccs1 do in these assays?
PriA SSB inh: -18.0

What do the screens show for `O=C(N/N=C/c1c[nH]c2ccccc12)c1cc(Br)ccc1O`?
PrP 5UTR inh: -12.5; FadD28 binding: 29.3*; TcdB GH inh: -0.1; BioA inh: 9.0

Results for COc1cc2ccccc2cc1C(=O)NN=Cc1cccnc1 ?
Mtb hypoxia rep: 48.2*; PriA SSB inh: -3.0

How did CCCn1nnc(NC(=O)c2ccccc2Cl)n1 do in these assays?
PrP 5UTR inh: -43.4; FadD28 binding: -3.4; TcdB GH inh: 0.7; BioA inh: 10.2; Mtb hypoxia rep: -0.8; PriA SSB inh: 3.2

Results for O=C1NC(=NS(=O)(=O)c2ccccc2)S/C1=C\c1cc([N+](=O)[O-])ccc1O ?
PriA SSB inh: -8.8

Results for COc1cc(/C=C2\SC(=O)N(CC(=O)Nc3cccc(C)c3)C2=O)cc([N+](=O)[O-])c1O ?
PrP 5UTR inh: 0.6; FadD28 binding: 30.7*; TcdB GH inh: -0.5; Mtb hypoxia rep: 12.7; PriA SSB inh: -19.0

What do the screens show for `COc1ccccc1NC(=O)c1sc(=S)n(-c2ccc(Cl)cc2)c1N`?
PriA SSB inh: 36.0*

How did COCCN1CCC(CNS(=O)(=O)c2cc(Cl)ccc2Cl)CC1 do in these assays?
PriA SSB inh: -10.0

Screening data as filed in PubChem.
